Assay results reported in the supplement of paper PMC10849652.
Of roughly 7,900 targets only a part is listed; those with a hit were picked by preference. About 0.6% of all pairs of compound and target were hits.

Tests used:
Assay in all cases: log2 fold change, soluble protein after heating vs DMSO (PISA); higher = thermal stabilisation; K562 cells, 10 uM, 30 min; active = over 0.2 and 3.5 SD of the protein, either way, in both replicates (recomputed)
[1] = compound: Cc1ccc(NC(=O)c2ccc(CN3CC[C@H](N(C)C)C3)c(C(F)(F)F)c2)cc1Nc1nccc(-c2cncnc2)n1 [bafetinib]
Method in brief: (§1)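 Quantification of soluble protein used TMTpro 16plex LC-MS/MS, with channel sums equalised. Samples were the supernatant after 21,000xg for 90 min of pooled aliquots from K562 cells (2×10^6 cells/mL) treated with 10 μM compound for 30 min, heated for 3 min over 48°C-58°C, and extracted in PBS with 0.5% NP-40 at 4°C. Values, from duplicates, describe thermal stability against control samples on a log2 fold-change scale.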

[2] = compound: Cc1cccc(CC(=O)N2CCc3c2ccc(-c2cn(C)c4ncnc(N)c24)c3F)n1
Method in brief: as §1

[3] = compound: NC(=O)Nc1cc(-c2cccc(F)c2)sc1C(=O)N[C@H]1CCCNC1
Method in brief: as §1

[4] = compound: Nc1ccccc1NC(=O)c1ccc(CNC(=O)OCc2cccnc2)cc1 [entinostat]
Method in brief: as §1

[5] = compound: O=C(CCCCCCC(=O)Nc1ccccc1)NO [vorinostat]
Method in brief: as §1

[6] = compound: O=C1NC(=O)C(c2cnc3ccccn23)=C1c1cn2c3c(cc(F)cc13)CN(C(=O)N1CCCCC1)CC2
Method in brief: as §1

[7] = compound: Cc1cn(-c2cc(NC(=O)c3ccc(C)c(Nc4nccc(-c5cccnc5)n4)c3)cc(C(F)(F)F)c2)cn1 [nilotinib]
Method in brief: as §1

[8] = compound: Cc1nc(Nc2n[nH]c3c2CN(C(=O)N[C@H](CN(C)C)c2ccccc2)C3(C)C)c2sccc2n1
Method in brief: as §1

[9] = compound: Cc1nc(Nc2ncc(C(=O)Nc3c(C)cccc3Cl)s2)cc(N2CCN(CCO)CC2)n1 [dasatinib]
Method in brief: as §1

[10] = compound: Cc1ncc(-c2ccnc(Nc3ccc(S(C)(=O)=O)cc3)n2)n1C(C)C
Method in brief: as §1

[11] = compound: NCC(=O)Nc1ccc(-n2nc(C(F)(F)F)cc2-c2ccc3c(ccc4ccccc43)c2)cc1
Method in brief: as §1

[12] = compound: O=C(CCCCCCNC(=O)c1cnc(N(c2ccccc2)c2ccccc2Cl)nc1)NO [citarinostat]
Method in brief: as §1

[13] = compound: c1cc(OCCN2CCCCC2)cc(-c2n[nH]c3ccc(-c4nnc[nH]4)cc23)c1
Method in brief: as §1

[14] = compound: Cn1cc(-c2ccc3c(c2)CCN3C(=O)Cc2cccc(C(F)(F)F)c2)c2c(N)ncnc21
Method in brief: as §1

[15] = compound: Cn1cc(-c2ccc3nnc(C(F)(F)c4ccc5ncccc5c4)n3n2)cn1
Method in brief: as §1

[16] = compound: Cn1cncc1[C@@](N)(c1ccc(Cl)cc1)c1ccc2c(c1)c(-c1cccc(Cl)c1)cc(=O)n2C [tipifarnib]
Method in brief: as §1

[17] = compound: NC(=O)c1cnc(N[C@@H]2CCCC[C@@H]2N)nc1Nc1cccc(-n2nccn2)c1
Method in brief: as §1

[18] = compound: FC(F)(F)c1ccc(/C=C/c2nc(COc3ccc(CCCCn4ccnn4)cc3)co2)cc1 [mubritinib]
Method in brief: as §1

[19] = compound: NC1(c2ccc(-c3nc4ccn5c(=O)[nH]nc5c4cc3-c3ccccc3)cc2)CCC1
Method in brief: as §1

[20] = compound: O=C(O)c1ccc2c(c1)nc(Nc1cccc(Cl)c1)c1ccncc12 [silmitasertib]
Method in brief: as §1

Measured: log2 fold change

PRKD2 (UniProt M0R346)
inactive: [1] -0.147 | [2] -0.136 | [3] -0.279 | [4] 0.032 | [5] 0.021 | [6] -0.15

PAN2 (UniProt Q504Q3)
Chain of UniProt Q504Q3 (Q504Q3 whole entry, looked up): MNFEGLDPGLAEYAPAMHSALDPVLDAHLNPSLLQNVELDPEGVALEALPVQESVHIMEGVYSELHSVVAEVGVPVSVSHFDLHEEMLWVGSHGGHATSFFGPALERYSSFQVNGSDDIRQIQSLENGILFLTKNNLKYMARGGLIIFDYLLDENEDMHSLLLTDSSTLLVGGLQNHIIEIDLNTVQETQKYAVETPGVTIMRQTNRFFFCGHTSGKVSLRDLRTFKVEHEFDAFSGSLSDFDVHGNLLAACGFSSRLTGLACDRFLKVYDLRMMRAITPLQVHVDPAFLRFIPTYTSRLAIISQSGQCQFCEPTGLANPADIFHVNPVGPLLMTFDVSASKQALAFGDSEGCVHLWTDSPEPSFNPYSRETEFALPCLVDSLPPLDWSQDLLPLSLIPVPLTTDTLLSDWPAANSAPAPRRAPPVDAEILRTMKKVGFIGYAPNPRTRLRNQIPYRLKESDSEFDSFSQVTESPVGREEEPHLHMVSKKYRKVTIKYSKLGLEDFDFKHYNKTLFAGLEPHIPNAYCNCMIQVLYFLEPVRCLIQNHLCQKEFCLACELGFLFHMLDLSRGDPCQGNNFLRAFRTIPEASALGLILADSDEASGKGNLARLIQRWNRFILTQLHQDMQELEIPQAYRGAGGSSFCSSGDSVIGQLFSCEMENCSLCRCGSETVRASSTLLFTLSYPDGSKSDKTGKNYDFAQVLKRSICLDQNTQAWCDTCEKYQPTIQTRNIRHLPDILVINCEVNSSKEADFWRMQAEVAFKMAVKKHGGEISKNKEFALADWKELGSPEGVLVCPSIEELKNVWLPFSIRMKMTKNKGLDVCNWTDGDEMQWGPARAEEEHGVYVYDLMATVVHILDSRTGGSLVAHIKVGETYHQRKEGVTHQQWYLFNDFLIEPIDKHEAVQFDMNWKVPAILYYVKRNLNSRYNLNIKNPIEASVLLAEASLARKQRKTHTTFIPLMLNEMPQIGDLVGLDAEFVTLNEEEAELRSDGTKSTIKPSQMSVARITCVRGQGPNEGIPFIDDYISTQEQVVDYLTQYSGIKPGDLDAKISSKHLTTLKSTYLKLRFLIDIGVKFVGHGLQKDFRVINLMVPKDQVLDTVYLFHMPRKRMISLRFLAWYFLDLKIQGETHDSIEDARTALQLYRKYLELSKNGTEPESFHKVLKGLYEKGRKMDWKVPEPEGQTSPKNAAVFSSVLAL
inactive: [1] -0.052 | [7] -0.123 | [8] -0.02 | [9] 0.013 | [10] -0.09 | [11] -0.198 | [12] -0.127 | [13] 0.002

PSMA3 (UniProt H0YJ03)
inactive: [9] 0.133 | [14] 0.036 | [15] -0.017 | [16] 0.02 | [17] -0.059 | [11] -0.048 | [12] 0.081 | [13] 0.143

PRKX (UniProt P51817)
inactive: [1] -0.039 | [18] 0.108 | [19] -0.243 | [20] 0.153

PTP4A3 (UniProt O75365)
inactive: [1] 0.162 | [11] -0.105

PPP1R12B isoform 6 (UniProt O60237)
Chain of UniProt O60237 (O60237 whole entry, looked up): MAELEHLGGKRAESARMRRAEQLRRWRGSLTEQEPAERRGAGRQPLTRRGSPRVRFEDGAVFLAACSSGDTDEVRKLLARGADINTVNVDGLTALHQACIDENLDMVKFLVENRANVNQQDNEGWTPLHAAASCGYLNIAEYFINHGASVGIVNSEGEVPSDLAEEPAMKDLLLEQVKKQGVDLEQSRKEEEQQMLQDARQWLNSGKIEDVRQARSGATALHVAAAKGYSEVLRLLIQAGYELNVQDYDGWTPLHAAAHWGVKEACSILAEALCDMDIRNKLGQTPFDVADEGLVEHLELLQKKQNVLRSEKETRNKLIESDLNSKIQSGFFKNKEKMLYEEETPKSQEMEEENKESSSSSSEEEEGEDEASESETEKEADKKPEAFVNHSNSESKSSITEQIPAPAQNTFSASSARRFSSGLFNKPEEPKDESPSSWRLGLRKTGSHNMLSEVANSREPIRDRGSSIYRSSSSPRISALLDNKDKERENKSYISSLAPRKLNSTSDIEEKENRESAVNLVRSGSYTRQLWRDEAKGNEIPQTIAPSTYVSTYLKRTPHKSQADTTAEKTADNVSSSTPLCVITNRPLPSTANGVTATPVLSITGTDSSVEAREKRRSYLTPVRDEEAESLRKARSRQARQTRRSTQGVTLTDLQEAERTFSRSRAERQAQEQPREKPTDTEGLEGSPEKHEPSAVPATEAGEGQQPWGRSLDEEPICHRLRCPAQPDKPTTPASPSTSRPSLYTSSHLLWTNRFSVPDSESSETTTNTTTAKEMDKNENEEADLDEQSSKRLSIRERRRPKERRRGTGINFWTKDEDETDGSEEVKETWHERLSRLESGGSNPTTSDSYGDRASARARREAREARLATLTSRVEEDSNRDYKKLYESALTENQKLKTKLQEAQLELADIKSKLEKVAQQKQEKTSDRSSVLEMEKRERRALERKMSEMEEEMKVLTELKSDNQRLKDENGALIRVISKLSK
inactive: [1] -0.024 | [7] -0.004 | [8] -0.191 | [10] 0.007

PLCXD1 (UniProt Q9NUJ7)
inactive: [15] -0.099
active: [1] -0.642

PRR14L (UniProt Q5THK1)
inactive: [2] -0.156 | [7] -0.027 | [8] -0.044 | [10] -0.007 | [14] 0.019 | [16] -0.039 | [17] -0.205 | [11] -0.176 | [5] -0.009

PDIK1L (UniProt Q8N165)
Chain of UniProt Q8N165 (Q8N165 whole entry, looked up): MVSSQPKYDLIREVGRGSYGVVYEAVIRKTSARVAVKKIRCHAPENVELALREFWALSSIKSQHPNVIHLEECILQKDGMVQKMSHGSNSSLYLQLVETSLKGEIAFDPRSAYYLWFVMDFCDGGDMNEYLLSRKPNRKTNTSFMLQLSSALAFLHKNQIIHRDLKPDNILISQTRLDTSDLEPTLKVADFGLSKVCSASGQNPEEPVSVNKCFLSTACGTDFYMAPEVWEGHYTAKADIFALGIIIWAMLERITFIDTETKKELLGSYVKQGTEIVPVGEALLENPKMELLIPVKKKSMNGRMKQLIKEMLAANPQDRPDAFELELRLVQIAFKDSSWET
inactive: [1] 0.166 | [7] -0.026 | [9] -0.081 | [10] -0.037 | [14] 0.05 | [15] 0.13 | [16] -0.152 | [18] 0.034 | [17] -0.025 | [19] -0.075 | [11] -0.225 | [4] -0.094 | [12] 0.016 | [20] 0.035 | [6] 0.019 | [13] -0.162
active: [8] 0.578 | [3] 0.566

PSMC3 (UniProt E9PLG2)
inactive: [1] 0.147 | [9] 0.258 | [18] 0.059 | [3] -0.62 | [19] -0.077 | [11] 0.117 | [4] -0.438 | [20] 0.097 | [6] -0.327

POLR2M (UniProt Q6EEV4)
Chain of UniProt Q6EEV4 (Q6EEV4 whole entry, looked up): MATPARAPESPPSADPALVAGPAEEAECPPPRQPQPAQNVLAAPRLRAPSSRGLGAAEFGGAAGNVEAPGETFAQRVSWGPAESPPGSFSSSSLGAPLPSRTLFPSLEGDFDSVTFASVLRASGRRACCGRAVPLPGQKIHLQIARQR
inactive: [1] -0.215 | [7] 0.107 | [8] -0.016 | [9] -0.003 | [10] -0.022 | [14] 0.135 | [16] -0.095 | [18] 0.035 | [3] 0.027 | [17] -0.09 | [19] -0.065 | [11] -0.056 | [4] -0.148 | [12] 0.029 | [20] 0.03 | [6] -0.122 | [13] -0.009

PTP4A2 (UniProt Q12974)
inactive: [1] -0.045 | [7] 0.007 | [8] -0.056 | [9] 0.089 | [14] 0.094 | [15] -0.013 | [16] 0.048 | [18] 0.047 | [3] -0.161 | [17] -0.286 | [19] 0.079 | [11] -0.023 | [4] 0.011 | [12] 0.016 | [20] 0.052 | [6] -0.168 | [13] -0.045
active: [10] -0.43

QRICH1 (UniProt Q2TAL8)
Chain of UniProt Q2TAL8 (Q2TAL8 whole entry, looked up): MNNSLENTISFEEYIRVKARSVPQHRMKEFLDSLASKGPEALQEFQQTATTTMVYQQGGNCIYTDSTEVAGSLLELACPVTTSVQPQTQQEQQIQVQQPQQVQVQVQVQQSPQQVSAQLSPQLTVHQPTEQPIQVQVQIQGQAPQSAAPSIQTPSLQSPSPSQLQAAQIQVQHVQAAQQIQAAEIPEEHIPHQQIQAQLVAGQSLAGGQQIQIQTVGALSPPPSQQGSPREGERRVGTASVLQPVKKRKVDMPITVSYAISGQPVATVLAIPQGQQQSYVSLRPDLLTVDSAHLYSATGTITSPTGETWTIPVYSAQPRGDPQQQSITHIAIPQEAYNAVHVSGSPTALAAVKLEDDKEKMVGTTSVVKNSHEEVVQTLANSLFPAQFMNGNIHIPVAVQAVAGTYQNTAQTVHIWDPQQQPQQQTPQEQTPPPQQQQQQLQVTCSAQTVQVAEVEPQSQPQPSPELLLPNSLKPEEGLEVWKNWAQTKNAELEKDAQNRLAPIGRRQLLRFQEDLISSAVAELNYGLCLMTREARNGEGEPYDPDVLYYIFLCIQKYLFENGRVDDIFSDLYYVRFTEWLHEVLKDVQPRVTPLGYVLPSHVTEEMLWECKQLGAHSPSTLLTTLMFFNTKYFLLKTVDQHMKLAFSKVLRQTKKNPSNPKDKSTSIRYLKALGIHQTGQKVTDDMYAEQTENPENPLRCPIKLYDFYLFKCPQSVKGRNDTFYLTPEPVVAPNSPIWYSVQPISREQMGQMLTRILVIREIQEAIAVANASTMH
inactive: [1] 0.042 | [7] -0.093 | [8] -0.118 | [9] -0.206 | [10] 0.078 | [14] 0.043 | [15] 0.108 | [16] -0.159 | [18] -0.01 | [3] -0.043 | [17] -0.119 | [19] -0.137 | [11] -0.093 | [4] 0.168 | [12] 0.11 | [20] 0.047 | [6] -0.276 | [13] 0.027

PDE4A (UniProt P27815)
Chain of UniProt P27815 (P27815 whole entry, looked up): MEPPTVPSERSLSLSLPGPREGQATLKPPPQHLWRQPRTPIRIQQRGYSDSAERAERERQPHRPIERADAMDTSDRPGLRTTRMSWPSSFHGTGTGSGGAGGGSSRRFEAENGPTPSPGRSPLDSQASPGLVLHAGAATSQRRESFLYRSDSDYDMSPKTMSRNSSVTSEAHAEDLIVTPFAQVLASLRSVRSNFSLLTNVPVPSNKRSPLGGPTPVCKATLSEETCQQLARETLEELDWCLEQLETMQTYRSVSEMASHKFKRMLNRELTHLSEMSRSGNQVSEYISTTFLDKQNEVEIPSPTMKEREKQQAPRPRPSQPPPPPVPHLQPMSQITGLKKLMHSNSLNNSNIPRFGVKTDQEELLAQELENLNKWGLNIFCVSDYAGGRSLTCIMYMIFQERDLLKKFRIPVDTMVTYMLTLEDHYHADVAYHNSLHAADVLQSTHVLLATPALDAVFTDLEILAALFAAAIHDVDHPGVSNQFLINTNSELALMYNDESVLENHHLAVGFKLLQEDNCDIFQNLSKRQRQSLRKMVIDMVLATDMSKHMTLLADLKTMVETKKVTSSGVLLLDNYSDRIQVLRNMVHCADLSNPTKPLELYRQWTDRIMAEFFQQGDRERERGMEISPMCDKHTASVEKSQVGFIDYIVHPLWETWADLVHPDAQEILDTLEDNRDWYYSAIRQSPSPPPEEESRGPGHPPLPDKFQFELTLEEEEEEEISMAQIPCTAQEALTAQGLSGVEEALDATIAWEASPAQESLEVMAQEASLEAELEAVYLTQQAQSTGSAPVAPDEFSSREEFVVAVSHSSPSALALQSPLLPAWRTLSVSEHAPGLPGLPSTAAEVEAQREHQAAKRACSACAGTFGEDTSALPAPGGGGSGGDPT
active: [17] -0.67
inactive: [1] -0.157 | [14] -0.016 | [15] 0.021 | [16] -0.108 | [11] 0.047 | [6] -0.017

PTEN isoform 2 (UniProt P60484)
Chain of UniProt P60484 (P60484 whole entry, looked up): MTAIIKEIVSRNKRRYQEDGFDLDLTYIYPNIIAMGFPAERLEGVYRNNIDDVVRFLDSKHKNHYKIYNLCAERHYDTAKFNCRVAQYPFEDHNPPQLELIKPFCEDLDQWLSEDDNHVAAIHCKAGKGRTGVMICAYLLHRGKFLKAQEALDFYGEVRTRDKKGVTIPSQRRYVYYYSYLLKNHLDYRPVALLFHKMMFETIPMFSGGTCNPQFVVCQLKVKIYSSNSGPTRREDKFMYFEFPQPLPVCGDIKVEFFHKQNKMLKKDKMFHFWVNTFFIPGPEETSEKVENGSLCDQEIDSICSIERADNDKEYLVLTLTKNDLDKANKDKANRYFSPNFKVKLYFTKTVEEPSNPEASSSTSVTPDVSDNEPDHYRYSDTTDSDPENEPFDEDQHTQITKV
inactive: [2] 0.158 | [15] -0.087 | [16] -0.212 | [5] 0.024 | [12] 0.089 | [13] 0.066

POLB (UniProt P06746)
inactive: [2] -0.081 | [7] -0.103 | [8] -0.134 | [9] -0.04 | [10] 0.009 | [14] 0.143 | [15] -0.133 | [16] 0.043 | [3] -0.103 | [4] 0.107 | [5] -0.106 | [12] 0.189 | [6] 0.113 | [13] -0.026

PSMD8 (UniProt K7ERW6)
inactive: [11] -0.417

PIM1 isoform 2 (UniProt P11309)
Chain of UniProt P11309 (P11309 whole entry, looked up): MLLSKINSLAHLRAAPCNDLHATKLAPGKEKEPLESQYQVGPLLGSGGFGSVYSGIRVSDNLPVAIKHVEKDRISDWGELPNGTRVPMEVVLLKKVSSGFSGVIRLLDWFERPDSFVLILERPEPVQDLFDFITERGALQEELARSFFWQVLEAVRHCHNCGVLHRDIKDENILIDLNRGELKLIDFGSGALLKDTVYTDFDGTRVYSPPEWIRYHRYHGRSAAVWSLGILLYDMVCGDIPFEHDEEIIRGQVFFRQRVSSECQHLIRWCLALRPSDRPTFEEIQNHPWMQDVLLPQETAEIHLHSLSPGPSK
inactive: [2] -0.263 | [18] 0.721 | [19] 0.388 | [5] -0.123 | [20] 0.575
